Assay outcomes from PubChem BioAssay.
Shiga toxin inh: Shiga toxin inhibition | Vero cells, Shiga toxin protein synthesis inhibition reporter | inhibition, % at 38.7 µM | 290,000 tested, 9.2% active | AID 2315; in the data active means inhibition mostly above about 28%, no sharp cut-off; inactive means mostly below about 43%
Pf growth 96h: inhibits malaria parasite growth, 96 h; P. falciparum luciferase reporter growth, 96 h; AID 504834; 320,000 tested, 6.9% active; Potency, µM (titrated, usually from 28.7 µM), most hits filed as inhibitors
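Readout is luminescence from an integrated firefly luciferase in P. falciparum. Red cells, 2% hematocrit and 0.05% parasitemia final, were cultured with compound through two parasite generations (96 hours) at 37 C, 5% CO2.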
HCMV antiviral: blocks human cytomegalovirus replication; activity change, negative = inhibition, % at 57.5 µM; HFF cells, HCMV-luciferase reporter, 72 h; hits give low values; 410,000 tested, 4.5% active; in the data active means activity change below about -60%; inconclusive means no clear call, values can overlap the other calls; inactive means above about -39%
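Luciferase read-out from HCMV-luciferase-infected HFFs (MOI 1 PFU/cell) 72 h post infection at 37C; compounds added after 16 h cell attachment; activity normalized between buffer-only basal and Salinomycin (10uM) inhibitor controls.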
Pf growth 48h: inhibits P. falciparum growth in the first generation, 48 h. AID 504832. P. falciparum luciferase growth in erythrocytes, 48 h. Potency, µM (highest dose often 28.7 µM), most hits filed as inhibitors. 310,000 tested, 5.9% active
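Luminescence readout; reporter = integrated firefly luciferase in P. falciparum. RBC culture at 2% hematocrit, 0.1% parasitemia final, 37 C/5% CO2; decreased signal taken as growth inhibition.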
Cycloheximide cs: counter-screen for Shiga toxin inhibitors: cycloheximide protein synthesis inhibition. cell reporter, cycloheximide protein synthesis inhibition counterscreen. max response, %. 300,000 tested, 12% active; in the data active means max response mostly above about 13%, no sharp cut-off; inactive means mostly below about 14%; further: read at 38.3 µM for the half of the compounds with a filed dose
Large screens that a line does not name were inactive. Sampled rows, rich in hits. Any-hit rate of the full collection: about 20%. Unless noted, the call rests on the fitted dose curve; in most records, active means well fitted inhibition curve with a large enough effect; inconclusive means small, poorly fitted or top-dose-only effect, or another doubt; inactive means no such curve, though single readings can be large or run the other way.

S=c1cnc2ccccc2[nH]1	Cycloheximide cs 30.0
CCN(c1ccc(OC)cc1)S(=O)(=O)c1nnc(NC(=O)c2ccco2)s1	Pf growth 48h inconclusive
O=S(=O)(Nc1cccc(-c2ccc(N3CCCCCC3)nn2)c1)c1ccccc1	none (no result: Shiga toxin inh, Pf growth 96h, Pf growth 48h, Cycloheximide cs)
O=C(CN1C(=O)CCC1=O)Nc1nc(-c2ccc(Oc3ccccc3)cc2)cs1	none
COc1ccc2[nH]c3c(c2c1)CCNC3c1ccc([N+](=O)[O-])o1 (configuration not stated)	Pf growth 48h 13µM
CCOC(=O)N1CCC(=NNC(=O)c2ccc(O)cc2)CC1	Pf growth 96h inconclusive
CC(=O)c1ccc(N2CCN(S(=O)(=O)c3c(C)[nH]c(C)c3C(=O)N3CCCCC3)CC2)cc1	Pf growth 48h inconclusive, Cycloheximide cs 18.9
COc1ccc(C(CCO)NC(=O)c2cccs2)cc1OC (configuration not stated)	Pf growth 96h inconclusive
CC(C)Cn1c(-c2ccc(C#N)cc2)nc2c1c(=O)[nH]c(=O)n2CC(C)C	Pf growth 96h 10.4µM (no result: Pf growth 48h)
COc1cccc(OC)c1C(=O)Nc1ccc(CN2CCCCC2)cc1	Pf growth 96h inconclusive
COc1ccc(C(=O)CCC(=O)Nc2ccc(F)cc2F)cc1	none (no result: Shiga toxin inh, Pf growth 96h, Pf growth 48h, Cycloheximide cs)
COc1ccc(NC(=O)C2CCN(c3ccc(Sc4ccc(C)cc4)nn3)CC2)cc1	none (no result: Shiga toxin inh, Pf growth 96h, Pf growth 48h, Cycloheximide cs)
N#Cc1ccccc1C[C@H](N)C(=O)NC[C@H]1O[C@@H](n2ccc(N)nc2=O)[C@H](O)[C@@H]1O	none (no result: Shiga toxin inh, Pf growth 96h, Pf growth 48h, Cycloheximide cs)
COc1cc(-c2nc(C(=O)NC3CCN(Cc4ccccc4)CC3)cc3c2[nH]c2ccccc23)cc(OC)c1OC	Pf growth 96h 2.08µM, Pf growth 48h inconclusive (no result: HCMV antiviral)
COc1ccc(C2=C/C(=C\c3ccc(OC(C)=O)cc3)C(=O)O2)cc1	Shiga toxin inh 87, Cycloheximide cs 40
CC(C)CCNC(=O)c1onc(CSc2ccc(F)cc2)c1C(=O)NCCC(C)C	Pf growth 96h inconclusive, Pf growth 48h 4.1µM (no result: Shiga toxin inh, Cycloheximide cs)
Cc1ccc(-c2cnn(-c3ccccc3)c2N)cc1	Shiga toxin inh 41, Cycloheximide cs 32
CCS(=O)(=O)n1nc(-c2ccco2)nc1N	none
CC(C)(Oc1ccc(Cl)cc1)C(=O)NC1CCCCC1	HCMV antiviral inconclusive, Pf growth 48h 12µM (no result: Shiga toxin inh, Cycloheximide cs)
O=C(Nc1ccc(Cc2ccncc2)cc1)c1ccc([N+](=O)[O-])o1	HCMV antiviral -101, Pf growth 48h inconclusive
Cc1[nH]c(=O)[nH]c(=O)c1/C=C/C(=O)O	none
O=C(Nn1cnc2ccccc2c1=O)c1ccccc1F	Cycloheximide cs 11
CCN1C(=O)[C@H]2[C@@H](c3ccc(Cl)cc3)N3C(=O)CN(CCOC)C(=O)[C@@]3(Cc3ccccc3)[C@H]2C1=O	none
O=C(CCl)NCCCCCCCCCNC(=O)CCl	Pf growth 96h 1.5µM, HCMV antiviral -100, Pf growth 48h 1.9µM
Cc1cc2[nH]cnc2c([N+](=O)[O-])c1C	none
O=C(Nc1cnn(Cc2ccc(F)cc2)c1)c1cnccn1	Pf growth 96h inconclusive, Cycloheximide cs 17.0
Cc1ccc(/C=N/NC(=O)CN2CCN(S(=O)(=O)c3ccc(Br)cc3)CC2)s1	Pf growth 96h inconclusive
COc1cccc(/C=N/N2CCN(C3c4ccccc4-c4ccccc43)CC2)c1O	Pf growth 96h inconclusive, Pf growth 48h 13µM
CCN(CC)S(=O)(=O)c1ccc(NN)nc1	Pf growth 96h inconclusive
Cc1ccc(/C=[N+](\[O-])c2ccccc2C)o1	HCMV antiviral -98.0
S=C1NCCN1CC1CCN(CC2CCCC2)CC1	none (no result: Shiga toxin inh, Pf growth 96h, Pf growth 48h, Cycloheximide cs)
COC(=O)c1ccc(NC(=O)CCc2c(C)nc3c(c(C)nn3C(C)(C)C)c2C)cc1	none (no result: Shiga toxin inh, Pf growth 96h, Pf growth 48h, Cycloheximide cs)
Cc1ccc(C(=O)NC(=S)NNC(=O)c2ccccc2)cc1	Pf growth 96h inconclusive
Cc1ccccc1-c1nc2cc(Cl)ccc2o1	Cycloheximide cs 38
CC(C)(C)N1C(=O)c2ccc(C(=O)Nc3ccc(C(=O)O)cc3)cc2C1=O	Pf growth 96h 9.3µM
CSc1ccccc1NC(=O)C1CCCN(S(C)(=O)=O)C1 (configuration not stated)	none
COc1ccccc1Nc1nc(-c2c(C)nc3ncccn23)cs1	Pf growth 48h inconclusive
COc1cc(/C=C(/C#N)c2nc3ccccc3[nH]2)ccc1Oc1ncccc1[N+](=O)[O-]	Pf growth 96h inconclusive, HCMV antiviral inconclusive, Pf growth 48h 15µM, Cycloheximide cs 13
Cc1ccc(C(=O)NNC(=S)NC(=O)c2ccccc2)cc1	HCMV antiviral -85 (no result: Shiga toxin inh, Pf growth 96h, Pf growth 48h, Cycloheximide cs)
O=c1[nH]c(SCCOc2cccc3ccccc23)nc2ccccc12	Pf growth 96h 2.1µM, HCMV antiviral inconclusive
COc1ccc(-c2nc(C)ncc2-c2ccc(Cl)cc2)c(O)c1	Pf growth 96h 3.7µM, Pf growth 48h 4.65µM
N=c1ccn(Cc2ccc(Cl)cc2)cc1	HCMV antiviral -93, Pf growth 48h 1.9µM
O=[N+]([O-])c1ccc(CN2CCOCCOCCOCC2)cc1	none
COc1cc(N2CCOCC2)ccc1/C=C1\C(=O)NC(=O)N(C2CCCCC2)C1=O	Pf growth 48h inconclusive
O=C(Cc1ccccc1)NCc1ccc2c(c1)OCO2	Shiga toxin inh 117.6, Pf growth 96h 10.4µM, Cycloheximide cs 58.7 (no result: Pf growth 48h)
COc1ccccc1OCC(=O)Nc1ccncc1	Pf growth 96h 0.522µM
Cc1ccc(S(=O)(=O)CCC(O)c2ccc(Cl)cc2)cc1 (configuration not stated)	HCMV antiviral -102 (no result: Pf growth 48h)
COc1ccc(C2=C(Nc3ccc(Br)c(C)c3)c3ccccc3C2=O)cc1	none (no result: Shiga toxin inh, Pf growth 96h, Pf growth 48h, Cycloheximide cs)
Cc1ccc(Nc2cccccc2=O)cc1	Cycloheximide cs 16 (no result: Pf growth 96h)
S=C(NCc1ccco1)N1CCOCC1	none
Cc1ccc(S(=O)(=O)Nc2cccc(-c3cn4ccsc4n3)c2)cc1	HCMV antiviral inconclusive, Cycloheximide cs 9.6
